# Source: PubChem
# FXN GAA850 act – FXN promoter activators, primary screen, cell-based, luciferase luminescence, HEK293 lucGAA850. HEK293 lucGAA850 FXN promoter luciferase reporter, 24 h; percent of 10 µM SAHA response. activation, % at 6 µM. 360,000 compounds, 0.56% hits;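 active = activation above the average of all compounds screened plus 3 SD, cutoff fixed separately per campaign, cut at about 7.5% in these data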;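 note: 0% = DMSO wells and 100% = 10 µM SAHA wells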
# hcDAF12 agonist – H. contortus DAF-12 nuclear receptor activators, primary screen, cell-based, luminescence, HEK293, lit1-tk-luc reporter. 370,000 compounds, 1.4% hits. HEK293 hcDAF-12 lit1-tk-luc reporter; 0% DMSO, 100% Δ7-dafachronic acid. activation, % at 6.8 µM;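 active = activation above the mean of all tested compounds plus 3 SD, cut at about 5.5% in these data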;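 note: 100% = response to 3 µM Δ7-dafachronic acid high control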
# DAX1 inh-1 – DAX1 (NR0B1) inhibitors, primary screen, cell-based, HEK293, Gal4-DAX1, luciferase luminescence | Nuclear receptor subfamily 0 group B member 1 (Homo sapiens), P51843 | HEK293 Gal4-DAX1 luciferase reporter | inhibition, % at 6.75 µM | 340,000 compounds, 0.99% hits | AID 504766, 2011;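 active = inhibition above the mean over all tested compounds plus 3 SD, cut at about 4.2% in these data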;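 note: 0% = DAX1-transfected cells with DMSO and 100% = empty-vector control cells with DMSO; inhibition shows as a rise in luminescence from relieved DAX1 repression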
# hgDAF-12 ag – H. glycines DAF-12 receptor agonists, primary screen, cell-based, luminescence, HEK293, GAL4 fusion, UAS-luciferase | Nuclear hormone receptor DAF-12 (Heterodera glycines), GAL4 fusion | HEK293 GAL4-hgDAF12 UAS-luciferase reporter, agonist luminescence; normalized to butyrate control | activation, % at 6.8 µM | 370,000 compounds, 1.8% hits | AID 687014, 2013;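 active = activation above a cutoff set at the mean of all screened compounds plus 3 SD, cut at about 10% in these data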;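 note: 0% = DMSO wells and 100% = sodium butyrate wells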
# DAX1 inh-2 – DAX1 (NR0B1) inhibitors on StAR promoter, primary screen, cell-based, luminescence, SF-1 (NR5A1), full-length DAX-1. HEK293T StAR-luciferase reporter, SF-1/DAX-1 repression relief. inhibition, % at 6.8 µM. 370,000 compounds, 1.1% hits. AID 652010, 2013;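 active = inhibition above the mean over all tested compounds plus 3 SD, cut at about 3.6% in these data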;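 note: 0% = DAX-1 cells with DMSO and 100% = cells lacking DAX-1 with DMSO; higher inhibition means more luminescence from relief of DAX-1 repression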
# ssDAF12 agonist – S. stercoralis DAF-12 nuclear receptor activators, primary screen, cell-based, luminescence, HEK293, GRIP1 co-expression, lit1-tk-luc. Nuclear hormone receptor DAF-12 (Strongyloides stercoralis). HEK293 ssDAF-12/GRIP1 lit1-tk-luc reporter; % of 3 µM dafachronic acid response. activation, % at 6.8 µM. 370,000 compounds, 1% hits. AID 652126, 2013;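 active = activation above the mean over all tested compounds plus 3 SD, cut at about 0.9% in these data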;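 note: 0% = DMSO-only wells and 100% = 3 µM delta7-dafachronic acid wells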
# DAX1 conf – DAX1 (NR0B1) inhibitors relieving SF-1 repression, confirmation, cell-based, luminescence, HEK293T, full-length DAX-1, SF-1 activated StAR promoter; shares compounds with DAX1 inh-2; HEK293T StAR-promoter luciferase reporter, SF-1/DAX-1 repression; inhibition, % at 6.8 µM; 2,400 compounds, 87% hits; AID 652134, 2013;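 active = inhibition above the average of every tested compound plus 3 SD, cut at about 3.8% in these data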;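 note: 0% = DAX-1 cells with DMSO and 100% = no DAX-1 control cells with DMSO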
# SF1 AF2mut Luc – StAR reporter signal changes without DAX1, counter-screen for DAX1 inhibitor project, cell-based, luminescence, AF-2 mutant SF-1, transactivation | shares compounds with DAX1 inh-2 | HEK293 StAR-luciferase, SF-1 AF2 mutant | inhibition, % at 6.8 µM | 2,400 compounds, 78% hits | AID 652136, 2013;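 active = inhibition above the mean of all tested compounds plus 3 SD, cut at about 3% in these data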;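 note: 0% = DAX-1 transfected cells with DMSO and 100% = cells without DAX-1 with DMSO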
# LXRb hcDAF ctr – LXR agonists, Gal4 luciferase reporter, confirmation, counter-screen for hcDAF-12 agonist project, cell-based, luminescence, HEK293, H. contortus campaign; activation, % at 6.8 µM; shares compounds with hcDAF12 agonist; 3,400 tested, under 10 active; HEK293 Gal4-LXR tk-luc reporter, 24 h; normalized: DMSO 0%, positive control 100%;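 active = mean percent activation of the reporter above a cutoff set as the average over tested compounds plus their standard deviation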
# Target sequence (P55055 whole entry, looked up, the tested form may be a part): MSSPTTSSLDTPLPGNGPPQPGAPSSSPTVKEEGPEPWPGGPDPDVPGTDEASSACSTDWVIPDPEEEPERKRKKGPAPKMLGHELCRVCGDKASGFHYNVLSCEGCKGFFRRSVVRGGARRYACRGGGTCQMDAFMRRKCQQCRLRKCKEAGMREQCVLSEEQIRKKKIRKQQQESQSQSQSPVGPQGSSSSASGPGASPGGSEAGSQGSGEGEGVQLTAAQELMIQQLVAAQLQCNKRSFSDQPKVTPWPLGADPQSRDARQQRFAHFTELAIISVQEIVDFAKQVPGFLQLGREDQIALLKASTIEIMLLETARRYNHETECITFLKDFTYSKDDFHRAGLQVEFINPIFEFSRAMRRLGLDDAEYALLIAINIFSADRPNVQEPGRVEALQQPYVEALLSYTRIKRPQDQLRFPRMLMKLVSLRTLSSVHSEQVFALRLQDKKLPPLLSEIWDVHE
# hcDAF12 conf – H. contortus DAF-12 receptor agonists, confirmation, cell-based, luminescence, HEK293, lit1-tk-luc, triplicate | AID 743032, 2013 | 3,400 compounds, 61% hits | activation, % at 6.8 µM | shares compounds with hcDAF12 agonist | HEK293 hcDAF-12 lit1-tk-luc reporter; % of Δ7-dafachronic acid response;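 active = mean activation across triplicate tests above the threshold derived from the earlier primary screen, cut at about 5.5% in these data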;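 note: 0% = DMSO only wells and 100% = 3 µM Δ7-dafachronic acid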
# hgDAF12 conf – H. glycines DAF-12 receptor agonists, confirmation, cell-based, luminescence, HEK293, GAL4-LBD fusion; 3,300 compounds, 80% hits; HEK293 GAL4-hgDAF12 luciferase reporter, agonist mode; percent of butyrate response; activation, % at 6.8 µM; AID 743050, 2013; shares compounds with hgDAF-12 ag;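 active = mean activation over triplicate wells above the hit cutoff derived from the earlier primary screen, cut at about 11% in these data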;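 note: 0% = DMSO low control and 100% = 2 mM sodium butyrate high control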
# LXRb DAF12 ctr – LXR agonists, Gal4 luciferase reporter, confirmation, counter-screen for hgDAF-12 agonist project, cell-based, luminescence, HEK293, H. glycines campaign | shares compounds with hgDAF-12 ag | 24 h | activation, % at 6.8 µM | 3,300 tested, under 10 active | AID 743051, 2013;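 active = mean activation of the triplicate above a set limit carried over from the primary screen, none filed active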
# An asterisk follows results filed as active; · = no result given. Most compounds without a hit are left out; they make up all but 4.5% or so of the library.
SMILES,FXN GAA850 act,hcDAF12 agonist,DAX1 inh-1,hgDAF-12 ag,DAX1 inh-2,ssDAF12 agonist,DAX1 conf,SF1 AF2mut Luc,LXRb hcDAF ctr,hcDAF12 conf,hgDAF12 conf,LXRb DAF12 ctr
CCOc1cccc(-c2cnc3cccnn23)c1,5,1,·,21*,6.1*,0,7.1*,5.1*,·,·,16*,0
COc1ccc(NC(=O)COC(=O)/C=C/c2ccccc2[N+](=O)[O-])cc1,2,-1,-1,-1,0,-1,·,·,·,·,·,·
O/C(=C\c1ccc2ccccc2n1)c1ccc(O)cc1O,5,8.9*,0,24*,5.3*,1.4*,16*,7.1*,2,10*,22*,1
CCCCNC(=O)C[C@@H]1C[C@]2(C(=O)OCC)CCC3=C2N(CCC3)C1=O,·,0,·,1,0,-1,·,·,·,·,·,·
Cc1ccc(Cl)cc1NC(=O)COC(=O)Cn1cnc2c1c(=O)n(C)c(=O)n2C,0,5,-1,-1,0,-2,·,·,·,·,·,·
COc1ccc(C(=O)N/N=C/c2ccccn2)cc1,3,1,0,13*,4.5*,0,6.6*,4.1*,·,·,13*,0
CC1(C)CC(=O)C=C(Nc2ccccc2NC(=O)c2cc(Cl)ccc2F)C1,·,1,·,2,-1,-1,·,·,·,·,·,·
COc1ccc(S[C@]2(C(=O)N3CCN(c4ncccn4)CC3)CC(=O)N(c3ccc4ccccc4c3)[C@@H]2c2ccc(OC)cc2)cc1,·,-3,·,-2,0,-1,·,·,·,·,·,·
Cc1ccc(C)c(NC(=O)COC(=O)c2cccc(S(=O)(=O)N3CCCC3)c2)c1,-1,2,0,2,1,-1,·,·,·,·,·,·
COc1ccc(N2CCN(C(=O)c3ccc(NC(=O)C4=CSCCO4)cc3)CC2)cc1,2,·,0,·,·,·,·,·,·,·,·,·
O=C(Nc1ccc(N2CCCCC2)cc1)c1ccccc1,0,7.2*,-1,15*,7.3*,0,17*,6.7*,2,5,17*,1
C[C@H]1[C@H](NC(=O)c2ccc(C(F)(F)F)cc2)CC[C@@]23CCCN2C(=O)CCC[C@@H]13,·,-1,·,2,·,-2,·,·,·,·,·,·
Cc1cc(-c2nc3cc(F)ccc3s2)ccc1N,2,18*,-3,20*,7.0*,3.7*,8.4*,4.5*,2,17*,24*,1
Cc1csc(NC(=O)c2ccc(C)c([N+](=O)[O-])c2)n1,1,12*,-1,15*,5.9*,1,7.7*,4.7*,2,10*,18*,1
O=C(c1ccccc1)c1ccc(N2CCOCC2)cc1,3,4,1,15*,6.6*,0,7.1*,4.6*,·,·,16*,1
O=C(Nc1ccc2c(c1)OCO2)Nc1ccccc1F,2,2,0,19*,11*,0,13*,6.9*,·,·,15*,1
Cc1ccc(S(=O)(=O)N2CCN(C(=O)C3CCCC3)CC2)cc1C,0,-1,0,-1,0,-1,·,·,·,·,·,·
COc1ccc2[nH]c(=O)c(CNc3ccc(C)cc3C)cc2c1,5,2,0,1,1,-2,·,·,·,·,·,·
O=C(N=c1nc2ccccn2s1)c1ccccc1,-7,11*,3,22*,5.2*,1.1*,11*,3,2,13*,8,1
Cc1c(C(=O)Nc2ccccn2)oc2ccccc12,2,13*,3,14*,4.7*,3.3*,11*,5.8*,2,17*,23*,1
Cc1ccc(/C=C2/NC(=O)N(c3ccccc3)C2=O)o1,5,1,1,-2,-1,-1,·,·,·,·,·,·
CC(=NNC(=O)c1cccs1)c1ccc2c(c1)OCCO2,3,5,4,17*,7.2*,1,7.8*,2.9*,·,·,13*,1
CC(=O)CCSc1ncnc2sc(-c3ccccc3)cc12,7,4,2,16*,13*,1.2*,16*,7.9*,·,·,13*,1
Cc1cccc(NC(=O)c2ccc(OC3CSC3)cc2)c1,3,3,1,16*,4.8*,0,7.8*,4.0*,·,·,16*,1
COc1ccc2nc(C(c3ccc(C)cc3)n3c(-c4ccccc4Br)nc4ccccc43)[nH]c2c1 (stereo not given),·,3,·,14*,5.8*,1,8.5*,5.5*,·,·,17*,1
